DAX1 inh-1 – DAX1 (NR0B1) inhibitors, primary screen, cell-based, HEK293, Gal4-DAX1, luciferase luminescence; Nuclear receptor subfamily 0 group B member 1 (Homo sapiens), P51843; HEK293 Gal4-DAX1 luciferase reporter; inhibition, % at 6.75 µM; 340,000 compounds, 0.99% hits;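 active means inhibition above the mean over all tested compounds plus 3 SD, cut at about 4.2% in these data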;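 further: inhibition shows as a rise in luminescence from relieved DAX1 repression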
ssDAF-12 act – S. stercoralis DAF-12 nuclear receptor activators, primary screen, cell-based, luminescence, HEK293, GRIP1 co-expression, lit1-tk-luc; 370,000 compounds, 1% hits; HEK293 ssDAF-12/GRIP1 lit1-tk-luc reporter; % of 3 µM dafachronic acid response; activation, % at 6.8 µM; Nuclear hormone receptor DAF-12 (Strongyloides stercoralis);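 active means activation above the mean over all tested compounds plus 3 SD, cut at about 0.9% in these data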
hcDAF12 agonist – H. contortus DAF-12 nuclear receptor activators, primary screen, cell-based, luminescence, HEK293, lit1-tk-luc reporter | HEK293 hcDAF-12 lit1-tk-luc reporter; 0% DMSO, 100% Δ7-dafachronic acid | activation, % at 6.8 µM | 370,000 compounds, 1.4% hits | AID 652067, 2013;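 active means activation above the mean of all tested compounds plus 3 SD, cut at about 5.5% in these data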
DAX1 inh-2 – DAX1 (NR0B1) inhibitors on StAR promoter, primary screen, cell-based, luminescence, SF-1 (NR5A1), full-length DAX-1. HEK293T StAR-luciferase reporter, SF-1/DAX-1 repression relief. inhibition, % at 6.8 µM. 370,000 compounds, 1.1% hits. AID 652010, 2013;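 active means inhibition above the mean over all tested compounds plus 3 SD, cut at about 3.6% in these data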;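 further: higher inhibition means more luminescence from relief of DAX-1 repression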
hgDAF-12 ag – H. glycines DAF-12 receptor agonists, primary screen, cell-based, luminescence, HEK293, GAL4 fusion, UAS-luciferase; HEK293 GAL4-hgDAF12 UAS-luciferase reporter, agonist luminescence; normalized to butyrate control; 370,000 compounds, 1.8% hits; activation, % at 6.8 µM; AID 687014, 2013;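 active means activation above a cutoff set at the mean of all screened compounds plus 3 SD, cut at about 10% in these data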
LXRb hcDAF ctr – LXR agonists, Gal4 luciferase reporter, confirmation, counter-screen for hcDAF-12 agonist project, cell-based, luminescence, HEK293, H. contortus campaign; shares compounds with hcDAF12 agonist; HEK293 Gal4-LXR tk-luc reporter, 24 h; normalized: DMSO 0%, positive control 100%; activation, % at 6.8 µM; 3,400 tested, under 10 active; AID 743027, 2013;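 active means mean percent activation of the reporter above a cutoff set as the average over tested compounds plus their standard deviation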
Target sequence (P55055 whole entry, looked up, the tested form may be a part): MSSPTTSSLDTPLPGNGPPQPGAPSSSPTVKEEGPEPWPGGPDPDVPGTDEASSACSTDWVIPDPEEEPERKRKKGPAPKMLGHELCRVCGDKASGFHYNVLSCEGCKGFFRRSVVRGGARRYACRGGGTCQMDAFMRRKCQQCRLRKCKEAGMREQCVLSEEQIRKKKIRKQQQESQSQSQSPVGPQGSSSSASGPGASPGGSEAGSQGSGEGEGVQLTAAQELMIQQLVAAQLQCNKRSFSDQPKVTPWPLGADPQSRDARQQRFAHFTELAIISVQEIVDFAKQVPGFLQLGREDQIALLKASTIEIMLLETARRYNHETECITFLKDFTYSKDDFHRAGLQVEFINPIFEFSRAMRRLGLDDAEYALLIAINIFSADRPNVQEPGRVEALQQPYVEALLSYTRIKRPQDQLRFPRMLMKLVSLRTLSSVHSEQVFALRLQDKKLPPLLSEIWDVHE
hcDAF12 conf – H. contortus DAF-12 receptor agonists, confirmation, cell-based, luminescence, HEK293, lit1-tk-luc, triplicate. shares compounds with hcDAF12 agonist. HEK293 hcDAF-12 lit1-tk-luc reporter; % of Δ7-dafachronic acid response. activation, % at 6.8 µM. 3,400 compounds, 61% hits;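 active means mean activation across triplicate tests above the threshold derived from the earlier primary screen, cut at about 5.5% in these data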
Of the large screens only hits and unclear results are named; the others gave an inactive call (follow-up assays come after a bar, where shown). A selection: hits, their analogues and other compounds. The true share with any hit is near 4.1%.

CCCCOC(=O)Nc1ccc(C(C)C)cc1	none
N/C(=N\OC(=O)c1cccc2ccccc12)c1ccc(Br)cc1	ssDAF-12 act 2.2, hcDAF12 agonist 8.9 | LXRb hcDAF ctr inactive | hcDAF12 conf inactive
COC(=O)/C(C#N)=C/c1c[nH]c2ccccc12	hcDAF12 agonist 8.1 | LXRb hcDAF ctr inactive | hcDAF12 conf 9.9
CC(=O)C1=C(O)C(=O)N(CCc2ccccc2)C1c1ccccc1[N+](=O)[O-] (configuration not stated)	hcDAF12 agonist 7.3 | LXRb hcDAF ctr inactive | hcDAF12 conf inactive
NC1=NC(=O)/C(=C\c2ccc(-c3ccc(Cl)cc3)o2)S1	ssDAF-12 act 0.9, hcDAF12 agonist 6.5 | LXRb hcDAF ctr inactive | hcDAF12 conf 7.7
COc1ccc(-c2nc(CN3CCN(Cc4cccc(F)c4)CC3)c(C)o2)cc1	none
Cc1nc2ccc(N=NC3=C(O)CC(C)(C)CC3=O)cc2s1	ssDAF-12 act 1.6, hcDAF12 agonist 8.0, hgDAF-12 ag 12.3 | LXRb hcDAF ctr inactive | hcDAF12 conf 7.5
Cc1cccc(C)c1Nc1nnc(SCc2nc3ccccc3s2)s1	ssDAF-12 act 0.9, hcDAF12 agonist 11.5, hgDAF-12 ag 13.1 | LXRb hcDAF ctr inactive | hcDAF12 conf 11.3
CC(=O)Nc1cc2nc(C)n(Cc3ccccc3[N+](=O)[O-])c2nc1C	none
COCC(=O)N/N=C(\C)CC(=O)NCc1ccco1	none
COc1ccc(Cl)cc1C(=O)NC(=S)Nc1cc(-c2nc3ccccc3[nH]2)ccc1C	none
CC1(C(=O)NS(=O)(=O)c2ccc(F)cc2F)CCN1C(=O)CC(c1ccccc1)c1ccccc1 (configuration not stated)	none (no result: DAX1 inh-1)
CCCCCN1CCCCC(NC(=O)c2cccc(C(F)(F)F)c2)C1=O (configuration not stated)	none (no result: DAX1 inh-1)
CN(C)c1nc(Cl)nc(N(C#N)CCOc2ccccc2)n1	none
Cc1cccc(C)c1OCc1cc(C(=O)N2CCC[C@H]2C(N)=O)no1	none
CN1CCCN(S(=O)(=O)c2ccc3c(c2)n(C)c(=O)c(=O)n3C)CC1	none (no result: DAX1 inh-1)
Cc1ccc2sc(NC(=O)CSc3nc(C)cc(C)c3C#N)nc2c1	ssDAF-12 act 0.9, hcDAF12 agonist 10.7, DAX1 inh-2 4.0, hgDAF-12 ag 11.9 | LXRb hcDAF ctr inactive | hcDAF12 conf 10.5
NS(=O)(=O)c1ccc(Nc2nc(-c3ccc(F)cc3)cs2)cc1	none (no result: DAX1 inh-1)
COc1cc(OC)cc(-c2nc3cc(C)ccc3o2)c1	ssDAF-12 act 2.3, hcDAF12 agonist 17.3, DAX1 inh-2 3.8 | LXRb hcDAF ctr inactive | hcDAF12 conf 12.6
COc1cccc(-c2nnc(Nc3nc4c(F)cccc4s3)o2)c1	hcDAF12 agonist 8.3 | LXRb hcDAF ctr inactive | hcDAF12 conf 6.8
COc1ccc(NC(=O)C(c2ccccn2)N(C(C)=O)c2ccc(C)cc2)cc1 (configuration not stated)	ssDAF-12 act 1.6, hcDAF12 agonist 10.0 | LXRb hcDAF ctr inactive | hcDAF12 conf inactive
O=C(NC(=S)NCc1cccnc1)c1cc2ccccc2o1	none
CC(C)Oc1ccc(C(=O)NC2CCCCC2)cc1	none
CC(C)N1CCc2c(-c3nc4ccccc4s3)csc2C1	none (no result: DAX1 inh-1, DAX1 inh-2)
Cc1ccc(SCc2cn3cccnc3n2)cc1	none
Cc1cccc2sc(NNC(=O)C3=COCCO3)nc12	none
COC(=O)CC1COc2ccccc2N1C(=O)c1ccc(OC)cc1 (configuration not stated)	none
COc1ccc(OC)c(-c2nnc(SCC(=O)N3CCOCC3)o2)c1	none
O=C(O)c1ccc(-c2noc(-c3ccccc3F)n2)cc1	hcDAF12 agonist 6.8 | LXRb hcDAF ctr inactive | hcDAF12 conf 7.0
O=C1CN(C(=O)/C=C/c2ccco2)c2ccccc2N1	none
Fc1ccccc1-c1nc(-c2ccc(Br)o2)no1	ssDAF-12 act 2.3, hcDAF12 agonist 16.9, hgDAF-12 ag 20.9 | LXRb hcDAF ctr inactive | hcDAF12 conf 16.6
O=C(/C=C\Nc1cccc(F)c1)c1cccs1	ssDAF-12 act 1.5, hcDAF12 agonist 9.8, DAX1 inh-2 3.6 | LXRb hcDAF ctr inactive | hcDAF12 conf 18.0
O=C(CSc1nc2ccccc2s1)Nc1cc(S(=O)(=O)N2CCOCC2)ccc1O	hcDAF12 agonist 9.7 | LXRb hcDAF ctr inactive | hcDAF12 conf inactive
CCCc1nc2c(C)cc(Br)cn2c1Cc1ccccc1	ssDAF-12 act 1.0, hcDAF12 agonist 11.4 (no result: DAX1 inh-1) | LXRb hcDAF ctr inactive | hcDAF12 conf 7.4
Cc1c(C(=O)NCc2ccco2)oc2ccccc12	none
O=C(CCN1CCCC1)Nc1cccc(Br)c1	none
COc1ccc(Cc2c(-c3ccc(C)cc3)nc3cc(C)c(Br)c(C)n23)c(C)c1	ssDAF-12 act 2.1, hcDAF12 agonist 11.1, hgDAF-12 ag 10.8 (no result: DAX1 inh-1) | LXRb hcDAF ctr inactive | hcDAF12 conf 6.1
CCN(CC)CCOC(=O)c1ccc(NC(=O)/C=C/c2cccs2)cc1	none
O=C(NC(=S)Nc1ccc(Oc2ccc(Cl)cc2)cc1)c1ccccc1	none
O=C1N=c2ccc(Br)cc2=C1c1sc(=S)n(NS(=O)(=O)c2ccccc2)c1O	hcDAF12 agonist 6.6 | LXRb hcDAF ctr inactive | hcDAF12 conf inactive
CC(C)c1nc(SCc2c(F)cccc2Cl)c2c(=O)n(C)c(=O)n(C)c2n1	none (no result: ssDAF-12 act, hcDAF12 agonist, DAX1 inh-2, hgDAF-12 ag)
Cc1ccc(-n2c(SCC(=O)Nc3ccc4cn[nH]c4c3)nnc2-c2ccccc2)cc1	none (no result: DAX1 inh-1)
CCOC(=O)N1CCN(C(=O)C[C@H]2C(=O)N(Cc3ccc(OC)cc3)C3=CCCCC[C@@]32C(=O)OC)CC1	none (no result: DAX1 inh-1)
COc1ccc(C(OCC(O)CN2CCC(O)CC2)c2ccc(OC)cc2)cc1 (configuration not stated)	hcDAF12 agonist 10.2 | LXRb hcDAF ctr inactive | hcDAF12 conf inactive
CC(=O)OCCCN1CCC2(CCC(c3ccccc3)CC2)C1=O (configuration not stated)	none (no result: DAX1 inh-1)
CCc1ccc(NC(=O)NCC2CCN(Cc3cccc(Cl)c3)CC2)cc1	none
CSc1nsc(NN)n1	hcDAF12 agonist 7.7, hgDAF-12 ag 10.6 | LXRb hcDAF ctr inactive | hcDAF12 conf inactive
CC(C)(C)OC(=O)C[C@@H]1C/C=C\C[C@H](CC(=O)NCCO)C(=O)NC[C@H](c2ccccc2)OC1=O	none
Cc1cc(NCCCn2ccnc2)n2ncc(-c3ccc(Cl)cc3)c2n1	ssDAF-12 act 1.7, hcDAF12 agonist 15, DAX1 inh-2 3.8, hgDAF-12 ag 19 | LXRb hcDAF ctr inactive | hcDAF12 conf 19

High-throughput results as filed in PubChem.
